Source: PubChem
D1 antag = Antagonist of Human D 1 Dopamine Receptor: qHTS; D(1A) dopamine receptor (Homo sapiens), P21728; HEK293 TREx D1 cells, calcium flux, dopamine EC80; stronger effect = lower value; activity change, negative = inhibition, % at 10 µM; 360,000 compounds, 3.2% hits; AID 504652, 2011; in the data active means activity change below about -30%; further: on the % scale 0 is the no-effect control and ±100 the full control effect
Target sequence (P21728 whole entry, looked up): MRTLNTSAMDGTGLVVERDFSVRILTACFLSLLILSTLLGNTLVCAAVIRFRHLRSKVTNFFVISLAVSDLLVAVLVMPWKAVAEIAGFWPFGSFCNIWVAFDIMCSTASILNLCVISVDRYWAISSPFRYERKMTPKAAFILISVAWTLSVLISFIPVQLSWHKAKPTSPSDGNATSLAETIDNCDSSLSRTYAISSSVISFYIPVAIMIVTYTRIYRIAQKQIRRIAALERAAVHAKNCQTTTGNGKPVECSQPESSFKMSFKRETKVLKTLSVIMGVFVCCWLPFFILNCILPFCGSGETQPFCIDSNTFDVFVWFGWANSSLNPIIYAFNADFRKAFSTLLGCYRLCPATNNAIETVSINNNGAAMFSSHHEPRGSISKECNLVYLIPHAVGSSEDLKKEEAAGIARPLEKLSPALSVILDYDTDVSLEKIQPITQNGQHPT
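Compound effects on dopamine-evoked calcium signalling were measured in tetracycline-induced HEK293 Trex D1 cells. Dopamine at EC80 followed a 180 s compound pre-read, and fluorescence was tracked kinetically for 180 s more.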
D3 antag = qHTS of D3 Dopamine Receptor Antagonist: qHTS; D(3) dopamine receptor (Homo sapiens), P35462; D3R cells, DiscoveRx beta-arrestin luminescence, antagonist mode; stronger effect = lower value; max response, negative = inhibition, %; 360,000 compounds, 2.5% hits; AID 652054, 2013; in the data active means max response below about -50%; inconclusive means no clear call, values can overlap the other calls; further: on the % scale 0 is the no-effect control and ±100 the full control effect
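Cells expressing the human receptor were seeded at 1500 cells/well, incubated overnight at 37 degrees C in 5% CO2, then exposed to library compounds with dopamine controls for 90 minutes at 37 degrees C before luminescent detection.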
D3 ag = qHTS of D3 Dopamine Receptor Agonist: qHTS. D3R DiscoveRx beta-arrestin cells, luminescence, 90 min. max activation, %. 410,000 compounds, 0.58% hits; in the data active means max activation above about 30%; further: 0% is about no effect
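Agonist-mode cell screen: cells plated at 1500/well and incubated overnight at 37 °C, then exposed to library compounds for 90 min at 37 °C. Detection reagent was added for 30–60 min at room temperature, and luminescence was read.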
D1 PAM = Potentiators of Human D1 Dopamine Receptor: qHTS; AID 504651, 2011; HEK293 TREx D1 cells, calcium flux, dopamine EC20 potentiation; 360,000 compounds, 0.036% hits; potentiation, % at 10 µM; D(1A) dopamine receptor (Homo sapiens), P21728; in the data active means potentiation above about 30%; further: 0% is about no effect
D1 agonist = Allosteric Agonists of the Human D1 Dopamine Receptor: qHTS; AID 504660, 2011; 360,000 compounds, 1% hits; HEK293 T-REx D1 cells, calcium flux, agonist mode; activation, % at 2 µM; in the data active means activation above about 30%; further: 0% is about no effect
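Agonism was scored from calcium flux recorded over 180 s (1 read/s) after pintool compound addition, following a 10-cycle baseline. Cells were inducible force-coupled HEK293 TREx D1, plated overnight at 30 C and loaded with no-wash calcium dye.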
* marks the source's active call; other numbers are inactive results; ? = inconclusive; . = no result given. Most compounds without a hit are left out; they make up all but 6.1% or so of the library.

SMILES	D1 antag	D3 antag	D3 ag	D1 PAM	D1 agonist
CCCCCCN1CCN(C2CN(Cc3ccccc3)S(=O)(=O)C2)CC1 (stereo unspecified)	.	-94*	-15	.	.
FC(F)(F)c1cccc(N2CCN(Cc3ccoc3)CC2)c1	-30	-96*	-27	-6	2
O=C(Cn1nnc(-c2cccc(C(F)(F)F)c2)n1)NCc1ccc(F)cc1	-5	.	2	-3	5
COC(=O)CCC(=O)c1ccc(OC)c(Cl)c1	-34*	.	.	-6	3
CCOc1ccc(NS(=O)(=O)c2ccc(C(=O)N3CCCCCC3)cc2)cc1	-5	10	-6	-12	59*
COC(=O)c1ccccc1NC(=O)Cn1c(=O)cc(C)c2c(C)nn(C)c21	-20	.	-8	-4	11
O=C(CCCSc1ccc(Cl)cc1)Nc1ccccc1O	3	-21	-3	-9	33*
COCC(=O)N1c2nc(-c3ccco3)nn2C2(CCCCC2)[C@@H]2CCCC[C@@H]21	0	.	3	0	-1
CCc1ccc(NC(=O)Nc2cn(C)c(=O)c3ccccc23)cc1	-28	.	14	-2	2
O=C(Oc1cc(=O)oc2c1c(=O)n1c3c(cccc23)CC1)c1ccccc1	-38*	6	-6	7	4
Cc1ccc(CCNC(=O)c2c(C)oc3ncn(CC(C)C)c(=O)c23)cc1	-21	.	-11	2	-1
S=C(Nc1ccc(CN2CCCCC2)cc1)Nc1cccc(Cl)c1Cl	11	-76*	-55	-4	3
Cc1ccc2onc(CC(=O)N3CCN(c4cccc(Cl)c4)CC3)c2c1	5	.	-4	3	-1
Fc1ccc(Nc2nc(N3CCOCC3)c3ccccc3n2)cc1	0	25	-1	-11	3
Cc1ccc(C(=O)CC(=O)c2ccc(C)cc2O)cc1	-10	-77*	-6	7	1
CCOC(=O)CN(C(=O)Cn1nnc(-c2ccc(OC)cc2)n1)C(C(=O)NC1CCCC1)c1ccc(F)cc1 (stereo unspecified)	-5	-11	-7	-2	4
Cc1ccc(NC(=O)CN(C)C(=O)c2cccc(Br)c2)cc1	3	-23	-19	3	1
O=C(Cc1cccs1)Nc1cccc(-c2nc3ccccc3o2)c1	-47*	3	-1	0	2
CC(C)Cc1nnc(NC(=O)Cc2ccc([N+](=O)[O-])cc2)s1	-5	-5	4	14	31*
COc1ccc(Nc2cc(C)nc(NCc3ccccc3)n2)cc1	1	-29	-13	-3	18
CCOC(=O)N1C/C(=C\c2ccccc2)C(=O)/C(=C/c2ccccc2)C1	-16	-52*	-3	-4	10
CC(=O)c1c(C)[nH]c(C(=O)Nc2cc(S(=O)(=O)N3CCCCC3)ccc2C)c1C	-31*	0	-10	-10	4
O=[N+]([O-])c1ccc(-c2ccc(/C=N/O)o2)cc1	9	20	9	0	2
CCN1C(=S)SC(=O)C1=C1C=C(C)N(CCOC)C(C)=C1	10	.	.	5	45*
O=S1(=O)CCOC[C@H](Cc2ccccc2)N1Cc1ccc(F)cc1	.	-4	4	.	.
SMILES	D1 antag	D3 antag	D3 ag	D1 PAM	D1 agonist
O=C(Nc1ccc(Cl)cc1)c1ccc(OCC2CCCO2)cc1 (stereo unspecified)	-66*	11	-7	-4	4
O=C(NC(c1cccnc1)c1ccc2c(c1)OCO2)C1CCN(CCOc2ccc(Cl)cc2Cl)CC1 (stereo unspecified)	.	-69*	-14	.	.
O=C(CSCc1ccc(Cl)cc1)Nc1ccccc1O	-8	-1	3	0	5
COc1ccc(-c2oc3ncn4nc(COc5ccc(Cl)cc5)nc4c3c2-c2ccc(OC)cc2)cc1	29	.	-1	3	6
CCOC(=O)c1sc(NC(=O)c2ccccc2)cc1C	-14	5	-4	-6	42*
O=C(NCC(c1cccnc1)N1CCc2ccccc2C1)C(=O)Nc1cccc(Cl)c1 (stereo unspecified)	-3	.	7	-2	-1
CC1=Nc2cc(C(=O)NCCc3ccc(Cl)cc3)ccc2Sc2c(C)ccc(C)c21	4	.	-9	2	7
Cc1ccc(N2CCN(C(=O)CCc3nc4ccccc4[nH]3)CC2)c(C)c1	-35*	-17	3	2	6
CC(C)OCCCNC(=O)c1cc2c(-c3ccc(Cl)cc3)nn(C)c2s1	-2	.	-7	-3	6
NC(=O)SCC(=O)Nc1ccc(Cl)c(Cl)c1	-4	0	1	-1	2
Cc1cc(Br)ccc1NC(=O)CSc1c2c(nc3ccccc13)CCC2	10	.	-10	-1	-1
CCOC(=O)C1CCCN(Cc2ccc(OC)cc2OC)C1 (stereo unspecified)	2	-52*	-8	-5	1
CC[C@]1(O)C[C@H]2CN(CCc3c([nH]c4ccccc34)[C@@](C(=O)OC)(c3cc4c(cc3OC)N(C=O)[C@H]3[C@@](O)(C(=O)OC)[C@H](OC(C)=O)[C@]5(CC)C=CCN6CC[C@]43[C@@H]65)C2)C1	.	.	-3	.	.
Cc1ccc(OCC(=O)NNC(=S)NC(=O)C(C)(C)C)c(Br)c1	-2	-3	2	-1	82*
CCOC(=O)c1c(C)[nH]c(C)c1S(=O)(=O)N1CCCC(C(=O)NCc2ccc(N(C)C)cc2)C1 (stereo unspecified)	-31*	.	7	-4	3
Cc1cc(O)c2c(C)c(CC(=O)NCc3ccccc3Cl)c(=O)oc2c1	-35*	.	7	-3	1
COC(=O)c1c(-c2ccc(Cl)cc2)noc1N1CCN(c2cccc(OC)c2)CC1	-1	.	82*	-2	1
S=C(NC1CCCCC1)NC1CC2CCC(C1)N2Cc1ccccc1 (stereo unspecified)	-11	-79*	-18	-4	8
COc1cccc(NC(=O)CSC2=Nc3ccccc3C3=NC(CC(=O)NCc4ccc5c(c4)OCO5)C(=O)N23)c1 (stereo unspecified)	12	.	-13	1	1
CCC(C(=O)Nc1cc(-c2cn3cccnc3n2)ccc1C)c1ccccc1 (stereo unspecified)	-3	.	5	-3	1
O=c1oc2cc(O)ccc2cc1-c1nc2ccccc2o1	.	64	5	.	.
CCC(C(=O)NC1CCCC1)N(C(=O)Cn1nnc(-c2ccc(C)o2)n1)c1cccc(O)c1 (stereo unspecified)	-3	3	3	-7	1
